Our source for the outcome and AC50 values is PubChem BioAssay (EPA / NIEHS).

Molecules are shown by their SMILES. “And” between values parts separate entries of the source, which are not always exact repeats. Equal entries are not always repeated. The source made the active and inactive calls. Rule for the calls: active = hit-call score of the fitted dose curve at least 0.9, where 1 is the maximum; inactive = score below 0.9.

Read-out in assay [1]: Monocyte Chemoattractant Protein-1 (MCP1), CCL2 (gene 6347)
In words: BSK_LPS_MCP1: BioMAP Diversity Plus: LPS Assay for Monocyte Chemoattractant Protein-1 (MCP1) Biomarker Activity (AID 2283081).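 For AC50: secreted MCP-1 protein quantified by ELISA in culture supernatant.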 The conditions noted are these: primary human HUVEC with PBMC; actives raise or lower the signal. The method in brief:
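Human endothelial–PBMC co-cultures were dosed with chemical, then LPS-driven MCP-1 levels were quantified by ELISA at 24 h. Activity in either direction was fitted versus DMSO negative control.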

Assay [2] can be described thus: BSK_LPS_PGE2: BioMAP Diversity Plus: LPS Assay for Prostaglandin E2 (PGE2) Biomarker Activity (AID 2283082).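 For AC50: secreted prostaglandin E2 measured by ELISA in LPS-stimulated co-culture.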 The conditions noted are these: primary human HUVEC with PBMC; actives raise or lower the signal. The method in brief:
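Primary human endothelial cells and blood mononuclear cells, co-cultured with LPS, receive test chemical; PGE2 ELISA follows at 24 h, with SRB-stained parallel cultures flagging cytotoxicity.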

Read-out in assay [3]: Macrophage colony-stimulating factor (MCSF), CSF1 (gene 1435)
In words: BSK_LPS_MCSF: BioMAP Diversity Plus: LPS Assay for Macrophage colony-stimulating factor (MCSF) Biomarker Activity (AID 2283083). The conditions noted are these: primary human HUVEC with PBMC; actives raise or lower the signal. The method in brief: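 ELISA readout of M-CSF after 24 h compound exposure in a human endothelial/PBMC co-culture. Activity, in either direction, is fitted relative to DMSO vehicle.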

Read-out in assay [4]: Tissue Factor, F3 (gene 2152)
As to the kind of experiment: BSK_LPS_TissueFactor: BioMAP Diversity Plus: LPS Assay for Tissue Factor Biomarker Activity (AID 2283084). The conditions noted are these: primary human HUVEC with PBMC; actives raise or lower the signal. The method in brief:
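ELISA signal for cell-surface Tissue Factor (CD142) was read 24 h after compound dosing of an LPS-stimulated human endothelial–PBMC primary co-culture. Gain or loss of signal was scored relative to DMSO.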

Read-out in another assay: CD38, CD38 (gene 952)
In words: BSK_SAg_CD38: BioMAP Diversity Plus: SAg Assay for CD38 Biomarker Activity (AID 2283087). The conditions noted are these: primary human HUVEC with PBMC; actives raise or lower the signal. The method in brief:
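Measures CD38 on a human endothelial/PBMC co-culture driven by SEB and TSST-1, 24 h after compound exposure, using ELISA with fluorescence detection; DMSO defines baseline for bidirectional curve fitting.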

Read-out in the next assay: CD40, CD40 (gene 958)
In words: BSK_SAg_CD40: BioMAP Diversity Plus: SAg Assay for CD40 Biomarker Activity (AID 2283088). The conditions noted are these: primary human HUVEC with PBMC; actives raise or lower the signal. The method in brief: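 Compounds were dosed onto a human primary endothelial–PBMC co-culture, and after 24 h CD40 was quantified by ELISA using a fluorescence signal. Activity in either direction was fitted relative to DMSO.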

Read-out in a further assay: CD69, CD69 (gene 969)
As to the kind of experiment: BSK_SAg_CD69: BioMAP Diversity Plus: SAg Assay for CD69 Biomarker Activity (AID 2283089).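 For AC50: cell surface CD69 protein quantified by ELISA with fluorescence detection.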 The conditions noted are these: primary human HUVEC with PBMC; actives raise or lower the signal. The method in brief:
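Endothelial/PBMC co-culture; chemical added; 24 h incubation; CD69 ELISA with fluorescence detection; bidirectional fit vs DMSO.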

Read-out in assay [5]: Monocyte Chemoattractant Protein-1 (MCP1), CCL2 (gene 6347)
As to the kind of experiment: BSK_SAg_MCP1: BioMAP Diversity Plus: SAg Assay for Monocyte Chemoattractant Protein-1 (MCP1) Biomarker Activity (AID 2283090). The conditions noted are these: primary human HUVEC with PBMC; actives raise or lower the signal. The method in brief: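 Values derive from bidirectional fitting of ELISA-measured MCP1 against DMSO controls. Readings were taken 24 h after dosing human vascular endothelial cells co-cultured with peripheral blood mononuclear cells under superantigen stimulation.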

Read-out in assay [6]: E-selectin (Homo sapiens) (UniProt P16581)
In words: BSK_SAg_Eselectin: BioMAP Diversity Plus: SAg Assay for Eselectin Biomarker Activity (AID 2283091). The conditions noted are these: primary human HUVEC with PBMC; actives raise or lower the signal. The method in brief:
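Co-culture: HUVEC + PBMC. Dose compound; 24 h. ELISA for E-selectin. Bidirectional fit vs DMSO.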

Read-out in assay [7]: Monokine induced gamma interferon (MIG), CXCL9 (gene 4283)
In words: BSK_SAg_MIG: BioMAP Diversity Plus: SAg Assay for Monokine induced gamma interferon (MIG) Biomarker Activity (AID 2283092). The conditions noted are these: primary human HUVEC with PBMC; actives raise or lower the signal. The method in brief: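 Measures CXCL9 protein by ELISA in a human vascular primary-cell co-culture (umbilical vein endothelium with PBMC) 24 h after chemical addition. Activity is scored up or down from the DMSO control.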

Assay [8] in a line: BSK_SAg_PBMCCytotoxicity: PBMC Cytotoxicity Assessment in the BioMAP Diversity Plus: SAg Assay (AID 2283093).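 For AC50: PBMC superantigen activated with SEB plus TSST-1 one hour after compound addition.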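 Note: PBMC viability measured as Alamar Blue reduction fluorescence at 546/580 nm; fitted both ways against DMSO so a hit may be loss or gain of signal.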 The conditions noted are these: primary human HUVEC with PBMC. The method in brief: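 Alamar Blue reduction (6 h, 546/580 nm) reports PBMC cytotoxicity after 90 h superantigen activation (SEB, TSST-1; 20 ng/mL final each) with 1 h compound pre-treatment. Gain or loss of signal fitted versus DMSO.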

Read-out in assay [9]: Interleukin-8 (IL8), CXCL8 (gene 3576)
As to the kind of experiment: BSK_SAg_IL8: BioMAP Diversity Plus: SAg Assay for Interleukin-8 (IL8) Biomarker Activity (AID 2283094). The conditions noted are these: primary human HUVEC with PBMC; actives raise or lower the signal. The method in brief:
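Primary human endothelial cells with PBMC, exposed 24 h; IL-8 determined by ELISA, analysed bidirectionally relative to DMSO.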

Assay [10] can be described thus: BSK_SAg_Proliferation: Cell Proliferation Assessment in the BioMAP Diversity Plus: SAg Assay (AID 2283095).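 Note: relative cell number as total protein by SRB absorbance in sub-confluent culture.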 The conditions noted are these: primary human HUVEC with PBMC. The method in brief:
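A human primary co-culture of umbilical vein endothelium and blood mononuclear cells receives compound; relative cell number is quantified at 96 h by SRB staining and 560 nm absorbance, with DMSO-referenced bidirectional curve fitting.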

A short description of assay [11]: BSK_SAg_SRB: Viability Assessment in the BioMAP Diversity Plus: SAg Assay (AID 2283096).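 Note: cells read one day after compound addition; hits may be either gain or loss of signal compared with DMSO.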 The conditions noted are these: primary human HUVEC with PBMC. The method in brief: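 This overt-cytotoxicity endpoint quantifies protein in human endothelial/PBMC co-cultures at 24 h using SRB absorbance (560 nm) after trichloroacetic acid fixation. Values reflect signal change from the DMSO negative control, fitted bidirectionally.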

Read-out in assay [12]: Vascular cell adhesion molecule 1 (VCAM1), VCAM1 (gene 7412)
In words: BSK_LPS_VCAM1: BioMAP Diversity Plus: LPS Assay for Vascular cell adhesion molecule 1 (VCAM1) Biomarker Activity (AID 2283086). The conditions noted are these: primary human HUVEC with PBMC; actives raise or lower the signal. The method in brief: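 Measured by ELISA: VCAM-1 in LPS-activated HUVEC/PBMC co-cultures 24 h after treatment. Values reflect bidirectional fitting with DMSO as baseline.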

Read-out in assay [13]: Tumor necrosis factor (Homo sapiens) (UniProt P01375)
In words: BSK_LPS_TNFa: BioMAP Diversity Plus: LPS Assay for Tumour Necrosis Factor alpha (TNFa) Biomarker Activity (AID 2283085).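 Note: TNFa protein level quantified by ELISA in the co-culture.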 The conditions noted are these: primary human HUVEC with PBMC; actives raise or lower the signal. The method in brief: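 ELISA-based TNFa endpoint in a human endothelial–PBMC co-culture sampled 24 h post-exposure. Curves were fitted in both directions using DMSO as baseline of activity.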

Broadly, the AC50 is the concentration giving half of the maximal activity seen.

Sequence of E-selectin (Homo sapiens) (P16581 whole entry, looked up): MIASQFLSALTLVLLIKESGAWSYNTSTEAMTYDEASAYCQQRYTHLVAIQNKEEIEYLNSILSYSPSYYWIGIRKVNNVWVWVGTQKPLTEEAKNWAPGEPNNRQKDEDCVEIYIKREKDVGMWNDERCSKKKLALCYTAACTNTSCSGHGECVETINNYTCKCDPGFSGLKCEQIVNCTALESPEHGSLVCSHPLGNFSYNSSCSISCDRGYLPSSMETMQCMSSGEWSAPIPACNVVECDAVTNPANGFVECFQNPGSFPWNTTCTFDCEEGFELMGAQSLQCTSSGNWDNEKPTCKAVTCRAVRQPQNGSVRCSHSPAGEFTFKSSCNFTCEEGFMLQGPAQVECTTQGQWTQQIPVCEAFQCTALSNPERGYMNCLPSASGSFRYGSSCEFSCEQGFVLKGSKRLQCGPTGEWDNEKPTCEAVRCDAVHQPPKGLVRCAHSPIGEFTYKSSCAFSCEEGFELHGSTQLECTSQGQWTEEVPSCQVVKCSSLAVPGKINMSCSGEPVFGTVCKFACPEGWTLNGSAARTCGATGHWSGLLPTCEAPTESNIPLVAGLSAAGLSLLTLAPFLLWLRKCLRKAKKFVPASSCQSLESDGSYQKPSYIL
Sequence of Tumor necrosis factor (Homo sapiens) (P01375 whole entry, looked up): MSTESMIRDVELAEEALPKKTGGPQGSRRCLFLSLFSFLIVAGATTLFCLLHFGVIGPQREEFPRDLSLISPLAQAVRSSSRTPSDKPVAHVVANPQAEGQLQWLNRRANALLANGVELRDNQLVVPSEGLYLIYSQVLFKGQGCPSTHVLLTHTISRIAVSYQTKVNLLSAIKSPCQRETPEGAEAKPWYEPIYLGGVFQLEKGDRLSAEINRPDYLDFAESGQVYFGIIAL

As for `CC[N+](CC)(CC)Cc1ccccc1`, the outcome in assay [1] was “inactive”; in assay [2] it was “inactive”; in assay [3], “inactive”; in assay [4] it was “inactive”; with CD38, CD38 (gene 952), “inactive”; with CD40, CD40 (gene 958), “inactive”. Further, the outcome was “inactive” with CD69, CD69 (gene 969); “inactive” in assay [5]; “inactive” in [6]; “inactive” in assay [7]; “inactive” in assay [8]; “inactive” in assay [9]. Also, the result in assay [10] and in assay [11] was inactive.
Consider `CN(CCO)S(=O)(=O)C(F)(F)C(F)(F)C(F)(F)C(F)(F)C(F)(F)C(F)(F)C(F)(F)C(F)(F)F`, for which the outcome was “inactive” in assay [1]; “inactive” in [2]; “inactive” in assay [3]; “inactive” in [4]; “inactive” with CD38, CD38 (gene 952); “inactive” in the assay with CD40, CD40 (gene 958). The outcome with CD69, CD69 (gene 969) was “inactive”; in assay [5], “inactive”; in assay [6], “inactive”; in [7], “inactive”; in [8] it was “inactive”; in assay [9], “inactive”. Further, the outcome in [10] and in [11] was inactive.
On to `OCC(CO)(CBr)CBr`, for which the outcome is “inactive” in assay [1]; “inactive” in assay [2]; “inactive” in assay [3]; “inactive” in assay [4]; “inactive” in [12]; “inactive” in the assay with CD38, CD38 (gene 952). For the same compound, the outcome was “inactive” with CD40, CD40 (gene 958); “inactive” with CD69, CD69 (gene 969); “inactive” in assay [5]; “inactive” in [6]; “inactive” in assay [7]; “inactive” in assay [8]. In addition, the result in [9], in assay [10] and in [11] was inactive.
With `Oc1cc2ccccc2cc1O`, the outcome in [1] was “inactive”; in assay [2] it was “inactive”; in assay [3], “inactive”; in [4], “inactive”; in assay [12] it was “inactive”; with CD38, CD38 (gene 952), “inactive”. For the same compound, the outcome in the assay with CD40, CD40 (gene 958) is “inactive”; with CD69, CD69 (gene 969), “inactive”; in [5], “inactive”; in assay [6] it was “inactive”; in assay [7], “inactive”; in assay [8] it was “inactive”. Moreover, the outcome in assay [9], in [10] and in [11] was inactive.
Regarding `O=C(O)C(F)(F)OC(F)(F)C(F)(F)OC(F)(F)C(F)(F)OC(F)(F)C(F)(F)C(F)(F)C(F)(F)F`, the AC50 is 52.4 µM (active) and 46.7 µM (active) in assay [1]; 37.8 µM (active) and 25.8 µM (active) in assay [2]; 55.1 µM (active) and 44.7 µM (active) in [3]; 54.8 µM (active) and 30 µM (active) in assay [4]; 50 µM (active) and 46.4 µM (active) in [13]; 45.5 µM (active) and 47.5 µM (active) with CD38, CD38 (gene 952). Besides, the half-maximal activity concentration (AC50) was 43.7 µM (active) and 45.3 µM (active) in the assay with CD40, CD40 (gene 958); 42.8 µM (active) and 32 µM (active) in the assay with CD69, CD69 (gene 969); 48.8 µM (active) and 47.2 µM (active) in assay [5]; 45.4 µM (active) and 49.9 µM (active) in assay [6]; 49.2 µM (active) and 53.4 µM (active) in [7]; 44.5 µM (active) and 45.8 µM (active) in [8]. Besides, the AC50 was 30 µM (active) and 24.7 µM (active) in assay [9]; 49.6 µM (active) and 47.7 µM (active) in assay [10]; 51.5 µM (active) and 53.1 µM (active) in assay [11].
As for `Cc1ccc(C(=O)c2ccccc2)cc1`, the outcome in assay [1] is “inactive”; in assay [3], “inactive”; in [4], “inactive”; in assay [12], “inactive”; in the assay with CD38, CD38 (gene 952) it was “inactive”; in the assay with CD40, CD40 (gene 958) it was “inactive”. The outcome with CD69, CD69 (gene 969) was “inactive”; in assay [5], “inactive”; in assay [6], “inactive”; in assay [7] it was “inactive”; in assay [8] it was “inactive”; in assay [9] it was “inactive”. For the same compound, the outcome in assay [10] and in assay [11] was inactive. Moreover, the AC50 in assay [2] was 1.05 µM (active).
Consider `CS(=O)(=O)c1ccc([C@@H](CC2CCCC2)C(=O)Nc2cnccn2)cc1Cl`, for which the outcome in assay [1] was “inactive”; in assay [2], “inactive”; in assay [3], “inactive”; in [4] it was “inactive”; in assay [12] it was “inactive”; with CD38, CD38 (gene 952), “inactive”. Also, the outcome with CD40, CD40 (gene 958) was “inactive”; in the assay with CD69, CD69 (gene 969), “inactive”; in assay [5], “inactive”; in [6], “inactive”; in assay [7], “inactive”; in assay [9] it was “inactive”. Moreover, in [11], the outcome was inactive. Besides, the concentration at half-maximal activity (AC50) in [10] is 15.2 µM (active).
